Experimental findings from PubChem BioAssay AID1443 (Sanford-Burnham Center for Chemical Genomics, 2008) are described below.

Each structure is given as a SMILES string. In all, about 220,000 compounds went through this assay and about 880 (0.4%) were called active.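 How the source made its calls: active means cell killing above 50% in the first pass at 4 µM, then a duplicate retest at 5 µM averaging 50% or more; inactive means the rest.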 The full list was thinned out, with actives kept by preference.

The experiment in a line: PPC-1 cell viability loss under TRAIL – PPC-1 cells, ATPLite luminescence, uHTS, TRAIL potentiator project, primary screen (AID 1443).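 Further: plate controls were cells with TRAIL plus DMSO for no effect and medium-only wells lacking cells for full effect.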 Particulars: PPC-1 cells + TRAIL, stronger effect = higher value; at 4 µM unless noted. For orientation: Cellular ATP, detected with luciferase, serves as a proxy for viable cell number.
For `COc1ccc(OC)c(C(=O)c2ccc(Cl)cc2)c1`, the cell killing (% activity) is -11.3% (inactive). The result for `CCCCSc1nnc2c(n1)OC=Nc1ccccc1-2` reads 11.9% (inactive); that for `O=C(O)/C(=C/c1cccnc1)NC(=O)c1ccccc1`, 9% (inactive). The result for `Cn1c(=NC(=O)c2cnccn2)sc2ccccc21` reads 53.2% [at 5 µM] (active). Regarding `Cc1cc(=O)oc2c(C(=O)c3ccccc3)c(OCC(N)=O)ccc12`, the cell killing (% activity) was 6.8% (inactive).

Turning to `CCC/C(C)=N\Nc1nc2c(c(=O)n(C)c(=O)n2C)n1C`, the cell killing (% activity) is 8% (inactive). The value for `O=C(NNC(=O)c1ccc(Cl)cc1Cl)c1cccs1` was 35.4% (inactive). The result for `COc1cc(SC)ccc1C(=O)NCCOc1ccccc1Cl` reads 9.8% (inactive); that for `O=C(N/N=C/C=C/c1ccco1)c1cccs1`, 24.4% (inactive); that for `OCCCNc1nccc(-c2cc(Nc3cccc(Cl)c3)ncn2)n1`, 80.9% (active). With `O=C(Cc1cccs1)N/N=C/c1ccc(OCc2ccccc2)cc1`, the cell killing (% activity) is 20% (inactive). In the case of `CC(C)(O)C#Cc1ncc(C(F)(F)F)cc1Cl`, the cell killing (% activity) was 3.1% (inactive). The value for `CS(=O)(=O)Nc1cccc(-c2cn3ccccc3n2)c1` was 4.6% (inactive); that for `CC1(C)N=C(c2ccccn2)C(C)(C)N1O` was 22.7% (inactive); that for `COc1cccc(C(=O)n2ccc(-c3cccs3)n2)c1` was -11.4% (inactive).

For `COc1ccc(CCNCC(O)Cn2ccc3ccccc32)cc1OC` (stereo unspecified), the cell killing (% activity) was -2.7% (inactive). `Cn1c(CC2Sc3ccccc3NC2=O)nnc1SCC(=O)c1ccc(Cl)cc1` (stereo unspecified): the cell killing (% activity) is 5.2% (inactive).

As to `Cc1ccc(C(=O)NNC2=Nc3cc([N+](=O)[O-])ccc3OC2)cc1`, the cell killing (% activity) was -2.5% (inactive).

On to `CCOC(=O)c1c(/N=C/C2C(=O)CC(C)(C)CC2=O)sc(C)c1C`, for which the cell killing (% activity) is 14.1% (inactive).

`COCCNC(=O)/C(C#N)=C/c1cccc(OCc2ccccc2)c1`: the cell killing (% activity) was 6.3% (inactive). The value for `O=c1c2ccccc2cnn1Cc1n[nH]c(=S)n1-c1ccccc1F` was 17.1% (inactive). The result for `S=c1[nH]nc(-c2ccco2)n1/N=C/c1ccccc1` reads 8% (inactive); that for `CC(C(=O)Nc1ccc(F)c(F)c1F)N1CCCCCC1` (stereo unspecified), 30.5% (inactive). The result for `COc1ccc(-c2cn3ccsc3n2)cc1` reads 46.2% (inactive); that for `COc1cc2c(cc1OC)C(=O)NCC(C)(C)O2`, 20.2% (inactive).

As to `CN1c2ccccc2-c2nc3ccccc3n2C1c1ccco1` (stereo unspecified), the cell killing (% activity) was 12% (inactive). On to `Clc1ccc(-c2cc(-c3ccccn3)on2)c(Cl)c1`, for which the cell killing (% activity) was 88% [at 5 µM] (active). The result for `O=c1c2cc(-c3ccccc3)sc2nc2n1N=C(c1cccs1)CS2` reads 30.8% (inactive). As for `COc1cccc(/C=N\NC(=O)C2=NNC(=O)C2C)c1O` (stereo unspecified), the cell killing (% activity) was 24.7% (inactive). For `O=C(c1ccc(F)cc1)n1cc(C(=S)N2CCOCC2)c2ccccc21`, the cell killing (% activity) was 21% (inactive).

As to `Nn1c(SCC(=O)NC2CCCC2)nnc1-c1ccccc1F`, the cell killing (% activity) was 2.5% (inactive). Regarding `CC(c1ccccn1)N(CCN(C)C)C(=S)Nc1ccccc1F` (stereo unspecified), the cell killing (% activity) is 20.3% (inactive). The result for `CC(CNC(=O)c1ccc(N)cc1)NC(=O)c1ccc(N)cc1` (stereo unspecified) reads 15.7% (inactive); that for `CCOC(=O)N1CCN(CC(=O)Nc2cc(C)nn2-c2nc3ccccc3s2)CC1`, -8.9% (inactive).

Take `Cn1c(=NC(=O)CSCC(=O)N2CCOCC2)sc2ccccc21`: the cell killing (% activity) was 11.5% (inactive). The value for `c1ccc(-c2noc(-c3cccs3)n2)nc1` was 31.1% (inactive). The value for `COc1cc(SC)ccc1C(=O)Nc1cc(C)ccn1` was 53.7% [at 5 µM] (active); that for `CCn1cc(CN2CCCC(CNS(=O)(=O)Cc3ccccc3)C2)cn1` (stereo unspecified) was 14.8% (inactive). The result for `O=[N+]([O-])c1ccc(N2CCN(S(=O)(=O)c3ccccc3)CC2)cc1N1CCc2ccccc2C1` reads 8.9% (inactive); that for `O=C(Nc1nnc(SCc2ccccc2Cl)s1)c1cccc([N+](=O)[O-])c1`, 2.1% (inactive).

Regarding `Cc1cc(C)c(C)c(S(=O)(=O)N[C@@H](C)C(=O)OC(C)C(=O)NC(N)=O)c1C` (stereo partly specified), the cell killing (% activity) was 18.2% (inactive). The result for `O=S(=O)(NCC1CCCO1)c1cnc(Cl)c(Cl)c1` (stereo unspecified) reads -24.2% (inactive). The result for `COc1cc(OC)c2ccc(=O)oc2c1C(CCN1CCN(c2ccccc2)CC1)c1ccc2c(c1)OCO2` (stereo unspecified) reads -2.2% (inactive); that for `O=C(CCl)Nc1cccc(CP(=O)(c2ccccc2)c2ccccc2)c1`, -1.1% (inactive). The value for `O=C(CSc1nnc(-c2ccc([N+](=O)[O-])cc2)o1)Nc1ccccn1` was 51% [at 5 µM] (active); that for `CCCc1cc(=O)[nH]c(SCC(=O)N2CCN(S(=O)(=O)c3ccc(C)cc3C)CC2)n1` was -8.7% (inactive); that for `COc1cccc(-c2cc(C(=O)N/N=C/c3ccc(OC)c(COC(C)=O)c3)c3ccccc3n2)c1` was 4.5% (inactive). For the compound `C=C(C)CNC(=S)Nc1ccc(S(=O)(=O)Nc2cnc3ccccc3n2)cc1`, the cell killing (% activity) is 12.5% (inactive). The value for `O=C(COC(=O)c1ccc(S(=O)(=O)Nc2ccccc2)cc1)NCC1CCCO1` (stereo unspecified) was 14.7% (inactive). Take `Cc1ccnc(NC(=O)c2ccoc2C)c1`: the cell killing (% activity) was 0% (inactive). The result for `CCNC(=O)COC(=O)/C=C/c1c(C)nn(Cc2cccc(OC)c2)c1Cl` reads -7.2% (inactive). The result for `COc1ccc(CCNC2=CC(=O)CC(C)(C)C2)cc1` reads 14.5% (inactive); that for `Cc1c(C(=O)c2cccc([N+](=O)[O-])c2)c2ccccn2c1CCC#N`, 33.6% (inactive); that for `COc1cccc(/C=N/NC(=O)c2[nH]nc3c2CCc2ccccc2-3)c1O`, 57.1% (active). The value for `O=C(CSc1nnc(C2CC2)n1Cc1ccccc1)Nc1cccnc1Cl` was 9.8% (inactive). Take `COc1cccc(/C=N/NC(=O)c2cccc([N+](=O)[O-])c2)c1OS(=O)(=O)c1ccc(C)cc1`: the cell killing (% activity) was -0.7% (inactive).

As to `Cc1csc(SCC(=O)Nc2sccc2C#N)n1`, the cell killing (% activity) was 10.6% (inactive). The value for `Cc1ccc(C(=O)NNc2ncnc3ccccc23)cc1` was 35.9% (inactive); that for `COc1cccc(CC(=O)Nc2ccc(-c3csc(C)n3)cc2)c1` was 2.3% (inactive). As for `Clc1ccc2nc(-c3ccccc3)nc(C(Cl)Cl)c2c1`, the cell killing (% activity) is 79.2% [at 5 µM] (active). Regarding `CCOC(=O)c1c(C)[nH]c2c1-c1ccccc1C(=O)C2=O`, the cell killing (% activity) is 96.5% [at 5 µM] (active).

As to `Brc1ccc2nc(N3CCCC3)sc2c1`, the cell killing (% activity) was -2.5% (inactive). In the case of `CCN1CCC2(CC1)N=C(c1ccc(F)cc1)C(=S)N2C(=O)c1ccc(C)cc1`, the cell killing (% activity) is 5.2% (inactive). The result for `Cc1ccc(NS(=O)(=O)c2ccc(N/N=C/c3ccccc3OCC(=O)O)c([N+](=O)[O-])c2)c(C)c1` reads -2.4% (inactive); that for `N=c1n(CCc2ccccc2)c2ccccc2n1Cc1ccccc1F`, 53.1% (active). The result for `Cc1ccc(C)n1NC(=O)c1ccc([N+](=O)[O-])cc1` reads 11.3% (inactive); that for `CS(=O)(=O)N(CC(=O)N/N=C/c1ccccn1)c1ccc(Oc2ccccc2)cc1`, 2.8% (inactive); that for `Cc1cc(C)c2nc(NC(=O)c3ccc4c(c3)OCO4)sc2c1`, 4.5% (inactive). Regarding `COC(=O)c1ccc(COc2cc([N+](=O)[O-])cc3cccnc23)cc1`, the cell killing (% activity) was -4.2% (inactive).

For the compound `Cc1ccsc1/C=N/Nc1ccc(Cl)nn1`, the cell killing (% activity) is -6.9% (inactive). In the case of `O=C(NCc1ccccn1)c1cc(-c2ccccc2Cl)on1`, the cell killing (% activity) was 24.5% (inactive). The result for `Cc1sc2nc(COC(=O)C(NC(=O)c3ccc(Cl)cc3Cl)C(C)C)[nH]c(=O)c2c1C` (stereo unspecified) reads 2.9% (inactive); that for `COc1ccccc1NC(=O)CCSc1nnc(-c2ccc(O)cc2)o1`, -2.2% (inactive); that for `Cc1ccc(-c2cc(C(=O)N/N=C/C=C/c3ccco3)c3ccccc3n2)cc1C`, 55.7% [at 5 µM] (active). The value for `CC(=O)c1cc(-c2ccccc2)n(CC(=O)NC2CCCCC2)c1C` was 6.9% (inactive). Consider `CCN(CC(=O)Nc1ccc(S(=O)(=O)N2CCCC2)cc1)CC(=O)Nc1cccc(OC)c1`, for which the cell killing (% activity) is 6.9% (inactive). The value for `O=C(OCC1O[C@@H](OC(=O)c2cc(O)c(O)c(O)c2)[C@@H](OC(=O)c2cc(O)c(O)c(O)c2)[C@@H](OC(=O)c2cc(O)c(O)c(O)c2)[C@@H]1OC(=O)c1cc(O)c(O)c(O)c1)c1cc(O)c(O)c(O)c1` (stereo partly specified) was -9.9% (inactive). As to `Cc1nc2cc(NCc3cccs3)ccc2n1C`, the cell killing (% activity) was 1.5% (inactive). The value for `COc1ccc(C2=NOC3(CC(=O)N(c4ccc(C)cc4)C3=O)C2)cc1` (stereo unspecified) was 12.3% (inactive). In the case of `COc1ccc(C(=O)Nc2ccccc2C(=O)N/N=C/c2ccc(O)c(OC)c2)cc1`, the cell killing (% activity) is 96.7% [at 5 µM] (active). The result for `O=C(COC(=O)Cc1ccc(Br)cc1)Nc1c(F)c(F)c(F)c(F)c1F` reads 17% (inactive); that for `Cn1nccc1NC(=O)CC(CC(=O)O)c1ccccc1` (stereo unspecified), 5.7% (inactive); that for `CC(C)NC(=O)NCCCCCCS(C)=O` (stereo unspecified), 20.6% (inactive). The value for `CCC(C)N1C(=S)SC(C)(C)C1N(O)C(=O)NC1CCCCC1` (stereo unspecified) was 13.9% (inactive); that for `COC(=O)c1sc(NC(=S)NC(=O)c2ccc(C)cc2)nc1C` was 27.1% (inactive). The result for `O=C(Nc1nc2ccccc2s1)c1ccc2c(c1)OCO2` reads 61.1% (active). On to `COc1ccccc1N1CCN(C(=O)c2ccc(Cl)c(S(=O)(=O)N3CCCC3)c2)CC1`, for which the cell killing (% activity) is 0.9% (inactive). The result for `COc1ccc(-c2noc(-c3ccc(C)cc3)n2)cc1` reads 25.4% (inactive); that for `C=CCN(C(=O)Nc1ccc2c(c1)nc(C)n2C)c1ccccc1`, 14.1% (inactive). The result for `Cc1noc(/C=C/c2ccco2)c1S(=O)(=O)N1CCC(C(=O)Nc2ccc(Cl)cn2)CC1` reads 24.3% (inactive); that for `COc1ccc(C(=O)Nc2nncs2)c(OC)c1`, 21.1% (inactive). The result for `COc1ccc(-c2nc(-c3ccccc3)no2)c(OC)c1` reads 68% [at 5 µM] (active). As for `CC(=O)c1ccc(NC(=O)C2CC(=O)Nc3nc4ccccc4n32)cc1` (stereo unspecified), the cell killing (% activity) is 27.4% (inactive). The value for `c1ccc(-c2cn3cccnc3n2)cc1` was 13.7% (inactive); that for `COc1cc(SC)ccc1C(=O)Nc1nc(C)cs1` was 96% [at 5 µM] (active); that for `O=S(=O)(Nc1ccc(OC(F)(F)F)cc1)c1cccc2nonc12` was 7.3% (inactive).
